According to PubChem BioAssay AID720618 (Broad Institute, 2013):
Results filed as inconclusive are left out. The source made the active and inactive calls. No rule for the calls is given here.

Assay: HeLa cell apoptosis via caspase 3/7 – caspase 3/7 luminescence, several timepoints, dry powder, mechanism study for HRAS target identification, late-stage follow-up (AID 720618)
Conditions: max activity: measured here: caspase 3/7, second timepoint, at 35 µM, stronger effect = higher value

Cc1onc(C(=O)N2CCN(C(c3ccc(Cl)cc3)c3ccc(OCCOCCOCCNC(=O)OC(C)(C)C)cc3)CC2)c1[N+](=O)[O-] (configuration not stated)
max activity: 35.4%
outcome: inactive
